High-throughput results (PubChem BioAssay)
IL1B secr inh: blocks inflammasome-driven IL-1 beta release. 4.7% of 360,000 active. THP-1 LPS/ATP IL-1B secretion, AlphaLISA, 16 h; active compounds read low. activity change, % at 57.5 µM; in the data active = activity change below about -50%; inconclusive = mostly about -30% to -49%
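THP-1 cells pretreated 1 hr with compounds (up to 57.5 uM final), then stimulated with LPS (250 ng/mL final) plus ATP (1.25 mM final); secreted IL-1B measured by AlphaLISA after 16 hr, decreased signal indicating inhibition.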
ELG1 repair inh: inhibitors of ELG1-dependent DNA repair in HEK293T cells | HEK293T ELG1-luciferase reporter, luminescence, 16 h; DNA damage induced by 5-fluorouridine | Potency, µM (top dose mostly 46.1 µM), most hits filed as inhibitors | 2.3% of 330,000 active; also: nearly all actives have a fitted effect of over 55% in size
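Quantitative HTS, concentration-response format. 2,000 cells/well co-treated with 5-fluorouridine and compound, 16 hr in 5% CO2 at 37 °C; ONE-Glo luminescence read after 30 min.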
Gal4-VP16 FLuc: Gal4-VP16 reporter inhibition counter-screen. 3.5% of 310,000 active. Potency, µM (titrated, usually from 53.6 µM), hits mostly inhibitors. Drosophila S2 Gal4-VP16 UAS-luciferase, luminescence, 20 h;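 also: Gal4-VP16 expression switched on by copper sulfate through the metallothionein promoter; nearly all actives have a fitted effect of over 50% in size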
DT40 TDP1 CPT: DT40-hTDP1 cell growth loss with CPT | chicken DT40 Tdp1-/-;hTDP1 cells + 20 nM CPT, ATP luminescence, 48 h | Potency, µM (titrated, usually from 46.2 µM), actives largely listed as inhibitors | 12% of 420,000 active | AID 686979; also: nearly all actives have a fitted effect of over 55% in size
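Cell growth measured by CellTiter-Glo luminescence after a minimum 48 h, 37 C compound exposure with 20 nM CPT in Tdp1-knockout DT40 cells stably expressing hTDP1, seeded 400/well; qHTS titration format.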
DT40 TDP1 no CPT: qHTS for Inhibitors of human tyrosyl-DNA phosphodiesterase 1 (TDP1): qHTS in cells in absence of CPT | DT40 Tdp1-/- hTDP1 cells, no CPT, ATP luminescence, 48 h | Potency, µM (top dose mostly 46.2 µM), actives largely listed as inhibitors | 15% of 420,000 active; also: nearly all actives have a fitted effect of over 55% in size
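Camptothecin absent (DMSO only). Human TDP1-complemented DT40 knockout cells, 400 cells/well, 37 °C for minimum 48 hr; ATP measured via CellTiter-Glo, 30 min dark incubation, luminescence.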
RORg inh: inhibitors of mouse ROR gamma transcriptional activity; P51450; Drosophila S2 Gal4-RORgamma UAS-luciferase reporter, 20 h; Potency, µM (doses to about 53.6 µM), usual class: inhibitors; 5.4% of 310,000 active; also: nearly all actives have a fitted effect of over 60% in size
Target sequence (P51450 whole entry, looked up, the tested form may be a part): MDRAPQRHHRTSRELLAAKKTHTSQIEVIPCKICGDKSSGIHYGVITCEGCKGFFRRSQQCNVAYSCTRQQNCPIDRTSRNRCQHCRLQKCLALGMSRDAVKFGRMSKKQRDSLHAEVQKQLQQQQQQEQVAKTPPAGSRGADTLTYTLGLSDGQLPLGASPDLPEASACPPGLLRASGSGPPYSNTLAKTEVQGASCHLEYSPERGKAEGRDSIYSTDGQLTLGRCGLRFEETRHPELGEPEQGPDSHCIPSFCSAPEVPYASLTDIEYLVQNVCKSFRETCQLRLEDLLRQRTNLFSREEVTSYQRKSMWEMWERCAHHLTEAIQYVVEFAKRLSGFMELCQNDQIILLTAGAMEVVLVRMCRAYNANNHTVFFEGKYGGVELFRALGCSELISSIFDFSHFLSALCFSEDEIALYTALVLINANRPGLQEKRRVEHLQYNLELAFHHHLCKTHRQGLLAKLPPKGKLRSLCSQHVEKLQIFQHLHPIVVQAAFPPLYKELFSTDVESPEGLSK
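Luminescence from a UAS-regulated Photinus luciferase reporter in stably transfected Drosophila Schneider cells is measured; decreased signal marks ROR gamma inhibition. Fusion expression is induced by 700 uM copper sulfate for 20 hr.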
Of the large screens only hits and unclear results are named; the others gave an inactive call. Hits are enriched below; roughly 21% of the tested compounds scored in any of these assays. Unless noted, calls follow the shape of the dose curve; as a rule, active = well fitted curve in the direction sought with a large enough effect; inconclusive = small, poorly fitted or top-dose-only effect, or another doubt; inactive = no such curve, though single readings can be large; an effect the other way counts as inactive or inconclusive.

C/C=C(\C)C(=O)NCCN1C2=NC[C@H](C)N2C[C@@H]1Cc1ccc(OC)cc1	none
Cc1cccc(NC(=O)Cn2c(=O)n(Cc3ccco3)c(=N)c3c4c(sc32)COC(C)(C)C4)c1	ELG1 repair inh inconclusive, DT40 TDP1 CPT inconclusive, DT40 TDP1 no CPT inconclusive
Clc1ccccc1-c1nccc(NCc2cccs2)n1	DT40 TDP1 CPT inconclusive, DT40 TDP1 no CPT inconclusive, RORg inh inconclusive (no result: IL1B secr inh, ELG1 repair inh)
Cc1c(NC(=O)c2cc([N+](=O)[O-])ccc2N2CCOCC2)cccc1-c1nc2ccccc2o1	DT40 TDP1 CPT inconclusive, DT40 TDP1 no CPT 26µM (no result: IL1B secr inh, ELG1 repair inh, Gal4-VP16 FLuc, RORg inh)
Cc1[nH]c2ccccc2c1C(c1ccccn1)N1CCC(C)CC1 (configuration not stated)	IL1B secr inh -106.6, ELG1 repair inh inconclusive, DT40 TDP1 CPT 20.6µM, DT40 TDP1 no CPT 20.6µM
Cn1c(SCc2nc(-c3ccccc3)no2)nnc1-c1cccs1	RORg inh inconclusive
CC(=O)N1c2c(cc(Br)cc2S(=O)(=O)Nc2c(C)n(C)n(-c3ccccc3)c2=O)CC1C (configuration not stated)	ELG1 repair inh inconclusive
Cc1nnc(N(Cc2ccco2)C(=O)c2ccc(C#N)cc2)s1	DT40 TDP1 no CPT inconclusive
COc1ccc(C(=O)Nc2ccccc2C(=O)N/N=C/c2cccc3ccccc23)cc1	ELG1 repair inh inconclusive, Gal4-VP16 FLuc 0.79µM, DT40 TDP1 CPT 21µM, DT40 TDP1 no CPT 16µM, RORg inh 1µM
COc1cccc(NC(=O)CC2C(=O)NC3CCCCC3N2C(=O)c2ccccc2)c1 (configuration not stated)	none (no result: ELG1 repair inh, Gal4-VP16 FLuc, RORg inh)
CSc1ccccc1OCc1cc(C(=O)NCCCn2nc(C)cc2C)no1	ELG1 repair inh inconclusive, DT40 TDP1 CPT 16µM, DT40 TDP1 no CPT 21µM
CCCCCCC1CC(CC(=O)Nc2ccc([N+](=O)[O-])cc2)C(=O)O1 (configuration not stated)	IL1B secr inh -61, Gal4-VP16 FLuc inconclusive, DT40 TDP1 CPT 18µM, DT40 TDP1 no CPT inconclusive, RORg inh inconclusive
CCOC(=O)C1CCCN(Cc2c(C(=O)N3CCOCC3)nc3ccccn23)C1 (configuration not stated)	IL1B secr inh -68
COc1ccccc1N(Cc1ccccc1)S(=O)(=O)c1cccc(C(=O)O)c1	none
Cc1ccc(NC(=O)CNC(=O)CC23CC4CC(CC(C4)C2)C3)c(O)c1	IL1B secr inh -52 (no result: Gal4-VP16 FLuc, RORg inh)
CCCC(=O)N1CCc2cc(OC)c(OC)cc2C1COc1ccc2c(C)cc(=O)oc2c1 (configuration not stated)	DT40 TDP1 CPT inconclusive, DT40 TDP1 no CPT 13µM (no result: IL1B secr inh, ELG1 repair inh, Gal4-VP16 FLuc, RORg inh)
CCCC/C(O)=C1\C(=O)CC(C)(C)CC1=Nc1ccccc1OC	DT40 TDP1 CPT inconclusive, DT40 TDP1 no CPT inconclusive
Cc1cccc(NC(=O)c2c(Br)sc3c2CCCC3)c1	DT40 TDP1 CPT inconclusive, DT40 TDP1 no CPT 23.1µM (no result: IL1B secr inh, ELG1 repair inh, Gal4-VP16 FLuc, RORg inh)
Cc1cccc(N(Cc2ccccc2)C(=O)Cc2ccc(S(=O)(=O)N3CCOCC3)s2)c1	ELG1 repair inh inconclusive, DT40 TDP1 CPT inconclusive, DT40 TDP1 no CPT 23.1µM (no result: Gal4-VP16 FLuc, RORg inh)
O=c1nc(-c2ccccc2)c(-c2ccccc2)n[nH]1	none
CC(=O)OCC(NC(=O)C(CCCCNC(=O)OCc1ccccc1)NC(=O)OC(C)(C)C)C1OC(n2cc(F)c(=O)[nH]c2=O)C(OC(C)=O)C1OC(C)=O (configuration not stated)	none (no result: IL1B secr inh, ELG1 repair inh, DT40 TDP1 CPT, DT40 TDP1 no CPT)
COc1ccc(C(=O)Nc2cccc(NC(=O)c3cccs3)c2)cc1	IL1B secr inh inconclusive, DT40 TDP1 CPT inconclusive, DT40 TDP1 no CPT inconclusive
Cc1ccnc(NC(c2ccccn2)c2c(C)[nH]c3ccccc23)c1 (configuration not stated)	IL1B secr inh -106.2, DT40 TDP1 CPT inconclusive, DT40 TDP1 no CPT inconclusive
NS(=O)(=O)c1ccc(NCc2cc(Cl)ccc2OCc2ccc(F)cc2)cc1	IL1B secr inh -56.7, DT40 TDP1 CPT inconclusive, DT40 TDP1 no CPT inconclusive, RORg inh inconclusive
CC(=O)OCC(=O)[C@@]12OC(C)(C)OC1CC1C3CC(F)C4=CC(=O)C=C[C@@]4(C)[C@@]3(F)C(O)C[C@]12C (some centres not stated)	none (no result: IL1B secr inh, ELG1 repair inh)
CCOc1cc2sc(N3CCC(C(=O)NCCCN4CCCC4=O)CC3)nc2cc1Br	DT40 TDP1 CPT inconclusive, DT40 TDP1 no CPT inconclusive
O=C(Nc1ccc(Cl)cc1)c1ccc2sc([C@@H]3O[C@H](CO)[C@@H](O)[C@H]3O)nc2c1	DT40 TDP1 CPT inconclusive, DT40 TDP1 no CPT inconclusive (no result: ELG1 repair inh, Gal4-VP16 FLuc, RORg inh)
O=S(=O)(c1ccc2nc(N3CCN(c4ccccc4F)CC3)ccc2c1)N1CCCCC1	DT40 TDP1 no CPT inconclusive
O=C(NC1CC1)C1CCN(c2ncnc3c2sc2cccc(F)c23)CC1	DT40 TDP1 CPT 23µM, DT40 TDP1 no CPT 16µM, RORg inh inconclusive
N#Cc1ccc(NC(=O)COc2ccccc2C(=O)Nc2ccccc2)cc1	DT40 TDP1 CPT 11.2µM, DT40 TDP1 no CPT inconclusive (no result: IL1B secr inh, ELG1 repair inh, Gal4-VP16 FLuc, RORg inh)
CN(Cc1ccco1)c1nc(-c2ccoc2)nc2ccccc12	DT40 TDP1 CPT inconclusive (no result: IL1B secr inh, ELG1 repair inh)
CCOC(=O)C1CCCN(C(=O)Cn2ncc3c4ccccc4n(C)c3c2=O)C1 (configuration not stated)	DT40 TDP1 no CPT inconclusive (no result: IL1B secr inh, ELG1 repair inh, Gal4-VP16 FLuc, RORg inh)
O=C(Nc1ccc(S(=O)(=O)N(Cc2ccccc2)c2ccccc2)cc1)c1ccc(F)cc1	DT40 TDP1 CPT 23µM, DT40 TDP1 no CPT 6.5µM (no result: IL1B secr inh, ELG1 repair inh, Gal4-VP16 FLuc, RORg inh)
Cc1c(Cn2ccnc2)c2ccccc2n1CCC(=O)O	none (no result: IL1B secr inh, ELG1 repair inh)
